Reference: ChEMBL document CHEMBL4513160, “CO-ADD screening of MMV (CH) - Small Polar Library”
The whole screen tested about 23,000 compounds, of which about 30 (0.1%) showed an effect of 50% or more. For the sample, strong results were picked, then their nearest neighbours and some compounds at random. Measured potencies and affinities stand elsewhere.

system: Pseudomonas aeruginosa; conditions: Concentration 300 ug.mL-1; ASSAY_TEST Inhibition of Bacterial Growth; detection method Absorption (OD600); MEDIA CAMHB; plate type 384well; NBS; CORNING #3640; time 18 hr

Compound	Inhibition [%]
CNCCC1CCCO1 (stereo not given)	6.91
CNC1CC(=O)N(Cc2ccccc2)C1=O (stereo not given)	-1.73
CC1(C)C[S+]([O-])CCN1C(=O)c1cccc(F)c1Cl (stereo not given)	17.16
CCN(CC)C(=O)[C@@H]1C[C@@H](N)CN1C(=O)CS(C)(=O)=O	7.51
Nc1ncn(S(=O)(=O)c2ccccc2)n1	-6.3
Cc1n[nH]cc1CNCc1ccc(-n2ccnc2)nc1	0.04
O=C(CC1CCCN1)c1ccco1 (stereo not given)	24.64
CC(O)C(=O)NC(N)=O (stereo not given)	10.69
O=c1ccoc2ccc(F)cc12	24.86
CCCn1cnnc1CNCC(=O)Nc1cnccn1	7.89
CNC(=O)NC(=O)C(C)N1CCN(c2nccs2)CC1 (stereo not given)	0.51
CCCc1nnc(N2CCC3(CC2)OCC(C)O3)s1 (stereo not given)	-23.27
CC(C)NC(=O)c1cn(Cc2ccc(Cl)cc2)nn1	37.8
CCOC(=O)CNC(=O)N1CCn2cccc2C1C (stereo not given)	-25.66
O=C(Cc1ccsc1)N[C@@H]1CCOC[C@H]1OCCO	1.98
c1ccc(C2=NN=C(NC3CC3)SC2)cc1	6.85
O=C(Cc1cccc(O)c1)NCCn1cc(Cl)cn1	-17.42
COc1cc(C(=O)N[C@@H]2CC[C@@H](N)C2)ccc1F	12.15
N[C@@H]1CCOc2c(F)ccc(F)c21	32.11
CC(Sc1ccccc1Cl)C(=O)NCC(=O)N(C)C (stereo not given)	4.5
CCC(c1ccc(F)cc1)N1CC[S+]([O-])CC1 (stereo not given)	11.41
NS(=O)(=O)N(Cc1cccnc1)Cc1ccco1	8.52
COCCNCC(=O)Nc1cccc(CSC)c1	7.12
CCn1nc(C)c(CN2CCCCC(N)C2)c1C (stereo not given)	14.9
O=C(CCN1CCC(CO)CC1)Nc1ccccc1F	3.62

Compound	Inhibition [%]
Cc1noc(CN2CCN(S(C)(=O)=O)CC2)n1	-16.86
CCS(=O)(=O)c1cncnc1N	19.95
Cc1noc(C)c1CCC(=O)NC(C)c1ccccn1 (stereo not given)	-45.2
Cc1cc(C)cc(N2CCNCC2=O)c1	2.16
NC(=O)C1=NOC(CNCc2ccccc2Cl)C1 (stereo not given)	23
Cc1cc(C(=O)N[C@@H]2CCOC[C@H]2O)sc1C	10.73
COc1ccc2[nH]c(CCCN)nc2c1	28.12
N[C@H]1CCCNC1=O	19.57
CCc1nc(CNC(=O)C2CCCO2)cs1 (stereo not given)	6.65
CCS(=O)(=O)NC1CCN(C(=O)c2cccc(F)c2)C1 (stereo not given)	13
Cc1noc(CN(C)CCC2CCOCC2)n1	-10.62
O=C(NCc1ccc2c(c1)OCCCO2)c1cscn1	14.64
NC1CC(=O)Nc2ccccc21 (stereo not given)	18.18
CC(C)C[C@@H](N)C(=O)NCc1ccc2nsnc2c1	6.42
CC(C)C(=O)NC1CCCNC1 (stereo not given)	-0.49
N#Cc1ccc(NCc2ccccc2F)nc1	16.68
Cn1cnnc1CCNC(=O)c1cc(Cl)c(Cl)n1C	15.17
COCCC(=O)c1ccc(F)cc1	19.26
CCN1CCCC1CNC(=O)c1c[nH]nn1 (stereo not given)	16.01
Cc1cc(C)cc(NC(=O)CNCCCO)c1	5.1
NC1CCCc2c(F)cccc21 (stereo not given)	23.88
Fc1ccc2nc(N3CCCNCC3)oc2c1F	33.45
Cc1n[nH]c(C)c1NC(=O)C(C)CN (stereo not given)	18.11
CN(Cc1ccc2c(c1)OCO2)C(=O)c1cncs1	25.32
COC(=O)c1ccc(=O)n(CC(=O)NCCC(C)C)c1	4.64

Compound	Inhibition [%]
O=C(NCCOc1ncccc1Cl)c1cscn1	13.9
COc1ccc(CN2C[C@H](O)[C@@H](N(C)C)C2)c(C)c1C	27.33
Cc1cc(C(=O)N2C[C@H](C3CC3)[C@@H](N)C2)ccc1O	1.32
CC1CCN(CCNC(=O)c2cnccn2)CC1	-12.84
CNCCN1CCOC(C)(C)C1	9.7
NS(=O)(=O)c1ccc(NC(=O)Cn2ccnc2)cc1	5.95
Cc1cc(C(=O)O)cc(N2C[C@H](C3CC3)[C@@H](N)C2)n1	-2.3
CC(SCCN1CCOCC1)C(=O)N(C)C(C)C (stereo not given)	5.48
N#Cc1ccc(Br)o1	8.03
Cc1cccc(C)c1-n1nnnc1SCC(N)=O	21.56
CNC(=O)C1CCN(CCCOc2ccccc2)CC1	24.15
CCCNC(=O)CCNC(=O)NCC	0.02
CCc1ccc(C(=O)NC2CNC[C@@H]2OC)o1 (stereo not given in full)	36.32
NCC1(CCO)CCOC1 (stereo not given)	6.83
COc1cccc(-c2ccc(CNS(N)(=O)=O)cc2)c1	23.3
O=C(NCC1CCNCC1)c1ccncc1	12.69
CCN(CCn1cccn1)C(=O)CNC(=O)N(C)C	-8.78
CCN(c1ccccc1)S(N)(=O)=O	5.95
COc1c(C)cnc(CNC(=O)CSC)c1C	1.37
CN1CCC(NC(=O)CSCc2cccs2)CC1	12.03
CNC(=O)NC1CN(C(=O)OC(C)(C)C)C1	-6.26
CN(C)CCCOc1cccc(CN2CC(O)C2)c1	2
OC1(CNCc2ccccn2)CCc2ccccc21 (stereo not given)	24.9
Cc1c(Cl)cccc1C(=O)NC(C)c1nnnn1C (stereo not given)	8.95
Cc1cc(N(C)C)n2nccc2n1	-18.53

Compound	Inhibition [%]
CCN(CC)C(=O)COc1ccc(C(C)=O)c(F)c1	4.67
COc1cn(C)c(C(=O)NCc2ccco2)cc1=O	21.6
CC(=O)c1ccc(CNc2nccnc2C#N)nc1C	14.58
Cc1nc(C2CCN(C(=O)c3cn[nH]c3)CC2)no1	-1.22
NC1CCC(NC(=O)c2ccnc(C3CC3)n2)CC1 (stereo not given)	4.44
CN1CCC(CCNS(C)(=O)=O)CC1	-4.45
CCCc1noc(C(C)Nc2cccc(C(N)=O)c2)n1 (stereo not given)	24.66
O=S1(=O)CCC(NCc2csc(-c3ccccn3)n2)C1 (stereo not given)	17.32
CCC1CN(Cc2ccnc(N)c2)CCO1 (stereo not given)	4.62
COCCNC(=O)CNC(=O)c1cc(C)cc(C)c1Br	7.79
CNCCCNC(=O)CCc1ccsc1	-24.67
CCC(C)NC(=O)NCc1ccc(-n2ccnc2)nc1 (stereo not given)	14.1
CN1CCN(C(=O)C2COc3ccccc3O2)CC1=O (stereo not given)	3.72
Cc1ccccc1CNc1nnc(CO)s1	26.98
CC1(CO)COCCN1Cc1ccccc1 (stereo not given)	11.96
Cc1cccc(C(=O)Nc2nnn(C)n2)c1	2.82
Cc1n[nH]c(C)c1S(=O)(=O)N1CCN(C)CC1	33.93
CCNC(=O)Nc1c[nH]nc1C1CCCNC1 (stereo not given)	15.62
NS(=O)(=O)NCC1CCCN(CCC2CCCC2)C1 (stereo not given)	13.03
Cc1nc(CN2CCC(O)(CN3CCCC3)CC2)c[nH]1	20.39
O=C(C1CCCO1)N1CCN(c2cc(Br)ccn2)CC1 (stereo not given)	3.3
c1ccc(-c2nc3c([nH]2)CCNC3)cc1	7.84
CNC(=O)CN1CCCC(CO)(CC=C(C)C)C1 (stereo not given)	20.92
N#Cc1ccc(CN2CCC3(CCC3O)CC2)cc1 (stereo not given)	20.3
Cc1ocnc1C(=O)NCCNC(=O)c1cccnc1	1.53
